# A selection: hits, their analogues and other compounds. The true share with any hit is near 0.46%.
# ASM inhibitor – blocks human secretory acid sphingomyelinase | hit rate 0.006% among 340,000 | Potency, µM (top dose mostly 57.5 µM), for the others: at the highest dose activity change, negative = inhibition, actives largely listed as inhibitors | placental ASM, HMU-PC fluorogenic substrate, 60 min
# Target sequence (P17405 47-631 limits assumed): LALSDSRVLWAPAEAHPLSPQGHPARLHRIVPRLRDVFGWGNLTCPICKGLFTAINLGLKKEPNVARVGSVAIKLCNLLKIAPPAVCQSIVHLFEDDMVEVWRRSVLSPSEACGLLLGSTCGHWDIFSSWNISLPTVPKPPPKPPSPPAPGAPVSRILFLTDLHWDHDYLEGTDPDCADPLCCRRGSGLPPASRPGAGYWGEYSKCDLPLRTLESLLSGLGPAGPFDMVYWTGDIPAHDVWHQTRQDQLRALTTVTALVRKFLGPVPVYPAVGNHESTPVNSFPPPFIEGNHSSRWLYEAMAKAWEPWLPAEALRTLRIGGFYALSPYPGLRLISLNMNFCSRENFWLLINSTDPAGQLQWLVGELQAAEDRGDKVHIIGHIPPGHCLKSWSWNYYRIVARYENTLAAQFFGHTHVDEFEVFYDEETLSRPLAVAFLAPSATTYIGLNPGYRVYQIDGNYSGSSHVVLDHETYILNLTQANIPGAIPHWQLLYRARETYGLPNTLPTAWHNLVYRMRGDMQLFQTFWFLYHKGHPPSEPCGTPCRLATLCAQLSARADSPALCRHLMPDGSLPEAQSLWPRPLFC
#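 qHTS format. ASM enzyme prepared from human placenta hydrolyses the fluorogenic substrate HMU-PC0 (9 uM final) over 60 min at 37 °C after a 10 min compound preincubation.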
# A-T KAP1 phos – candidate therapy for ataxia-telangiectasia; F2112 A-T fibroblasts, KAP-1 phosphorylation AlphaLISA; neocarzinostatin DNA damage 30 min before lysis; Potency, µM (series often up to 57.5 µM), without a hit: at the highest dose activation, hits mostly activators; hit rate 0.19% among 320,000; AID 485349; also: % of control where 0% means no effect; nearly all actives have a fitted effect of over 45% in size
#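 ATM-like activity read as KAP-1 phosphorylation via AlphaLISA donor/acceptor antibody pairs after lysis and 6 hr at 25C. Cells were ATM-null patient fibroblasts (F2112, hTERT), dosed 60 min, then exposed to the DSB inducer NCS for 30 min.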
# GALK inh – galactokinase (human) inhibition. Purified GALK, Kinase-Glo residual ATP luminescence. hit rate 0.007% among 270,000. P51570. Potency, µM (doses to about 57.5 µM), for inactives: at the top dose activity change, negative = inhibition, usual class: inhibitors; also: % is scaled to controls: 0 for no effect and ±100 for the full control effect
#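 Luminescence from leftover ATP (Ultra-Glo luciferase/luciferin) served as read-out after a 1 h room-temperature reaction of 5 nM GALK with 35 uM ATP and 100 uM galactose.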
# PTAP TSG101 blk – blocks PTAP/TSG101 interaction to inhibit HIV-1 budding; Fluorescence polarization, FITC-PTAP peptide / Tsg101 binding; Potency, µM (titrated, usually from 115 µM), without a hit: top-dose activity change, negative = inhibition, actives largely listed as inhibitors; 340,000 tested, under 10 active; AID 493005; active = well fitted inhibition curve with a large enough effect in the main read-out, with a control signal flat, not every such curve was filed as active; inconclusive = small, poorly fitted or top-dose-only effect, or effect the other way, or a change in a side signal; inactive = no such curve, though single readings can be large or run the other way; also: % of control where 0% means no effect
#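 FP read-out: FITC-PTAP peptide, 50 nM final, binding Tsg101 binding domain, 10 uM final; 20 min, r.t.; 10 mM HEPES pH 7.5, 0.15 M NaCl, 0.01% Tween 20, 3 mM EDTA, 0.1 mM TCEP.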
# a7 integrin act – activates integrin-mediated alleviation for muscular dystrophy. hit rate 0.064% among 350,000. AID 624291. alpha7betagal myoblasts, beta-gal FDG fluorescence, 48 h. Potency, µM (series often up to 38.3 µM), without a hit: at the highest dose activation, usual class: activators;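 also: 100% = response of the positive control SU9516; nearly all actives have a fitted effect of over 60% in size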
#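 Alpha7betagal+/- myoblasts (passage 13) were plated 16-24 hr, then exposed to compounds (1:260 dilution of DMSO stock) for 48 hours at 37C. After MPER lysis, β-galactosidase reporter activity was read as FDG fluorescence (ex 480/em 540) after 30 minutes.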
# Mito fusion act – inhibitors of mitochondrial division or activators of mitochondrial fusion. hit rate 0.23% among 320,000. S. cerevisiae fusion-defective mutant growth rescue, CellTiterGlo 48 h. Potency, µM (titrated, usually from 46.1 µM), without a hit: at the top dose growth rescue (activation), most hits filed as activators; also: % of control where 0% means no effect; nearly all actives have a fitted effect of over 45% in size
#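 Growth-rescue viability read-out: after 48 h at the non-permissive 37C in glycerol/ethanol YPEG, yeast mitochondrial fusion mutants are measured by CellTiterGlo luminescence; compounds (23 nl pinned per well) restoring growth score as division inhibitors or fusion activators.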
# * marks the source's active call; other numbers are inactive results; u = inconclusive; x = not tested or not shown. Unless noted, calls follow the shape of the dose curve; as a rule, active = well fitted curve in the direction sought with a large enough effect; inconclusive = small, poorly fitted or top-dose-only effect, or another doubt; inactive = no such curve, though single readings can be large; an effect the other way counts as inactive or inconclusive. Potency is read from the fitted curve at half-maximal effect.
SMILES,ASM inhibitor,A-T KAP1 phos,GALK inh,PTAP TSG101 blk,a7 integrin act,Mito fusion act
CC(C)c1nc2sc3c(=O)[nH]c(=S)[nH]c3c2c2c1CCC2,x,-3%,x,x,x,13µM*
O=c1cc2c(nn1Cc1ccc(F)cc1)-c1ccccc1CC2,-1%,-1%,1%,-7%,19%,13µM*
CCC(C)Sc1cccc(-c2nc3cc(C)ccn3c2NCc2ccccc2)c1 (stereo not drawn),136%,22µM*,x,-1%,-48%,13%
Cc1ccc(C2c3c(oc4ccccc4c3=O)C(=O)N2c2nnc(C)s2)cc1 (stereo not drawn),x,x,x,x,x,2%
CCN(CC1CCCO1)C(=O)CCc1nnc(CCc2ccccc2OC)o1 (stereo not drawn),0%,-4%,-1%,-5%,26%,0%
O=C(CCCCCN1C(=O)[C@@H]2Cc3ccccc3CN2C1=O)Nc1cccc(F)c1,-4%,3%,-3%,-6%,-14%,13µM*
O=c1ccc2ccc(O)c(O)c2o1,x,x,x,x,x,23µM*
C/C(=C\C(=O)c1ccc(Br)cc1)Nc1ccc(Cl)cc1,-1%,3%,x,1%,7%,x
Cc1ccc(Nc2n[nH]c(C)c2[N+](=O)[O-])c(C)c1,-7%,0%,x,-5%,0%,10µM*
Cc1cc(=O)cc(C)n1-c1ccc(Br)cc1,-1%,-5%,1%,2%,2%,2%
c1ccc(-n2c3ccccc3c3ccccc32)cc1,-7%,25µM*,0%,-3%,0%,-5%
CCOc1ccc(N(CC(=O)Nc2ccccc2C)S(=O)(=O)c2c(C)[nH]c(=O)[nH]c2=O)cc1,1%,1%,-2%,-3%,11%,-3%
COc1ccc(NC(=S)NCc2ccc(F)cc2)cc1,6%,22µM*,1%,-8%,9%,-24%
CC1CC(C)CN(C(=O)COC(=O)c2c[nH]c3ccccc23)C1 (stereo not drawn),-5%,10µM*,x,-9%,-20%,-3%
O=C(C1CCCN(c2ncnc3c2nc2n3CCCCC2)C1)N1CCN(c2ccccc2)CC1 (stereo not drawn),1%,4%,-4%,-3%,3%,2%
Fc1cccc(CNc2ncnc3ccc(-c4ccccc4Cl)cc23)c1,x,-8%,x,x,x,u
CCCCNC(=O)C1CC(c2cccc(F)c2)=NO1 (stereo not drawn),2%,-13%,-2%,-2%,-8%,24%
CCOc1ccc(N(CC(=O)Nc2cc(C)ccc2C)S(=O)(=O)c2c(C)[nH]c(=O)[nH]c2=O)cc1,-1%,28µM*,-2%,1%,24%,-4%
CCCCNc1c(-c2ccc(SC3CCCCC3)cc2)nc2ccccn12,494%,u,x,-4%,-20%,-16%
Cc1c(C(=O)c2ccc(Cl)cc2Cl)cnc2cc3c(cc12)OCO3,-14%,x,-4%,-8%,0%,13µM*
CCSc1nc2ccccc2n1C(=O)/C=C\c1ccc(OC)c(OC)c1,-11%,18µM*,-7%,0%,-24%,-2%
O=C(C[n+]1cccc(Br)c1)c1ccc(-c2ccccc2)cc1,-8%,0%,1%,2%,0%,-3%
O=C(Nc1cccc2ccccc12)c1ccc([N+](=O)[O-])s1,-12%,3%,-2%,-2%,-62%,15%
CCCC(=O)Nc1ccccc1NC(=O)c1ccc(OC)cc1,0%,2%,0%,1%,-4%,1%
CCOC(=O)c1cnc2ccccc2c1Nc1cccc(OC)c1,x,x,x,x,x,0%
SMILES,ASM inhibitor,A-T KAP1 phos,GALK inh,PTAP TSG101 blk,a7 integrin act,Mito fusion act
COc1ccc(OC)c(CCNC(=O)CCc2cn(C)c3ccccc23)c1,4%,3%,x,-1%,7%,-17%
Cn1c(N)c(C(=O)CSc2nnc(NC3CCCCC3)s2)c(=O)n(C)c1=O,3%,3%,x,-5%,22%,0%
COc1c(N2CCN(C(=S)Nc3ccc(F)cc3)C(C)C2)c(F)cc2c(=O)c(C(=O)O)cn(C3CC3)c12 (stereo not drawn),18%,-4%,0%,-1%,-12%,-3%
Cc1cccnc1NC(=O)CNC(=O)COc1ccccc1,0%,5%,x,-2%,6%,1%
COc1cc(C#Cc2c(-c3cncn3C)n(C)c3ccc(-c4cc(OC)c(OC)c(OC)c4)cc23)cc(OC)c1,22%,10%,x,-10%,-30%,x
COc1ccc(-n2c(C)cc(C(=O)CSc3ccc(NC(C)=O)cc3)c2C)cc1,-9%,1%,-4%,-1%,13%,16µM*
COc1cc(/C=N/Nc2nc(=O)[nH]nc2C)ccc1O,-1%,-50%,-1%,2%,7%,0%
O=C(O)c1ccc(-c2nc(-c3cccc(C(F)(F)F)c3)cs2)cc1,0%,4%,1%,-2%,0%,-2%
N#CC(=C(\N)Sc1ccccc1N)/C(C#N)=C(/N)Sc1ccccc1N,x,x,x,x,x,18µM*
CC(C)C1CC(CCN)(c2ccccc2)CCO1 (stereo not drawn),-2%,2.8µM*,1%,-1%,0%,7%
CC(O)[C@H]1CNC(=O)C(=O)N1CC1(c2ccccc2)CC1 (stereo partly drawn),3%,8.9µM*,0%,-1%,-2%,3%
O=C1c2oc3ccccc3c(=O)c2C(c2ccc(O)cc2)N1Cc1ccc2c(c1)OCO2 (stereo not drawn),x,x,x,x,x,-6%
CCN1/C(=C/C=C/C=C/C=C/c2sc3ccccc3[n+]2CC)Sc2ccccc21,-25%,13%,12%,2%,-73%,-8%
O=C(CN1C(=O)S/C(=C\c2ccccc2Cl)C1=O)NCCCn1ccnc1,2%,-3%,7%,-2%,4%,4µM*
CCC(C)Nc1nc(-c2c[nH]c3ccccc23)cs1 (stereo not drawn),-3%,35µM*,-1%,-1%,-7%,-7%
NC(=O)[C@H]1CC2(CC(c3cccc(NC(=O)COc4ccc(Cl)cc4)c3)=NO2)CN1C(=O)CC(c1ccccc1)c1ccccc1 (stereo partly drawn),-12%,-13%,4%,-3%,-21%,15%

# Screens: PubChem BioAssay, National Center for Advancing Translational Sciences (NCATS)
